Out of some 69,000 compounds screened, about 8,600 (12%) showed an effect of 50% or more. What follows is part of a selection rich in strong results, with near analogues and random picks from the rest.

The test system of the test is Plasmodium berghei. Put plainly: Screen against P. berghei liver stage (PbLuc), transformed with Luciferase, at 10uM. It is filed as functional, HepG2. To be noted: tested at 10 uM.
In the case of `Cn1ncc2c1NC(=O)CC2c1c(Cl)cccc1Cl` (stereo not given), the INHIBITION is 25.1%.
For the molecule `CN1C(=O)C2(CCN(Cc3nccn3C)CC2)c2ccccc21`, the INHIBITION is on record as -19.6%.
To `O=C(NCC1CCCN(C(=O)NCCc2ccccc2)C1)c1ccco1` (stereo not given) belongs 59.1%.
Consider `CCc1nnc2n1CCN(CC(O)c1ccc3c(c1)OCCO3)C2` (stereo not given), for which the INHIBITION was 22.333%.
Regarding `COc1ccc(CNCC2CNc3ccnn3C2)cn1` (stereo not given), the INHIBITION worked out at 25.1%.
Consider `COc1ccc(CN2C[C@H]3CC[C@@H](C2)N(S(=O)(=O)C2CC2)C3)cc1`, for which the INHIBITION is 4.52%.
For the molecule `Fc1ccc(-c2nc(CNC3CCc4ncnn4C3)co2)cc1` (stereo not given), the INHIBITION came out at 23.7%.
`Cn1ccnc1CN1CCCN(C(=O)c2ccc(O)nc2)CC1`: the INHIBITION turned out to be -24.3%.
In the case of `CCN(CCn1cccn1)C(=O)CN1C(=O)OC[C@@H]1c1ccccc1`, the INHIBITION is reported as 9.63%.
In the case of `CC(Cn1cccn1)NCc1nc(-c2cccnc2)no1` (stereo not given) it was 86.8%; in that of `COC(=O)CNC(=O)c1cn(-c2ccccn2)c(=O)c2ccccc12`, -21.4%.
For the molecule `CN1CCN(Cc2cn3c(n2)CN(Cc2ccncc2)CC3)CC1`, the INHIBITION amounted to 82.9%.
To `CNC(=O)CS(=O)(=O)Cc1cc(Cl)c2c(c1)OCCCO2` belongs 6.14%.
Regarding `O=C(NCc1cnn2ccccc12)NC1CCCC1`, the INHIBITION was found to be -16.4%.
With `Nc1c(N2CCOCC2)ncnc1N1CCOCC1`, the INHIBITION was 50%.
`Cc1cc(C)c(CNC(=O)NC2CCOCC2)c(=O)[nH]1`: the INHIBITION came out at 27.7%.
As to `CCc1ccc(CCC(=O)N2CCOCC2c2ncon2)cc1` (stereo not given), the INHIBITION was 27.9%.
Consider `CN(C)CCN1C[C@@H]2CN(S(=O)(=O)c3ccccc3)C[C@@H]2C1=O`, for which the INHIBITION was determined as 53.9%.
Consider `CN1CC[C@H](N(Cc2ccccc2)CC2CC2)C[C@H](O)C1`, for which the INHIBITION amounted to 23.7%.
In the case of `CCCn1nccc1NC(=O)CN1CCOC(Cn2cc(C)cn2)C1` (stereo not given) it was 21.9%; in that of `Cc1cc(C(=O)N(CC(=O)O)CC(C)C)ccc1F`, 40.9%.
To `CCc1nc(C2CCCN2CCC(=O)N2CCc3ccccc32)no1` (stereo not given) belongs 46.2%; to `COc1ncc(-c2nccn2-c2ccccc2CN2CCOCC2)cn1`, 32.3%.
`CC(=O)N1CCCC1c1cccc(Cc2ccc(F)cc2)n1` (stereo not given): the INHIBITION is reported as 13.6%.
As for `O=C1CCCCN1CCCNCc1cnc(C2CCC2)s1`, the INHIBITION amounted to 3.87%.
For the molecule `Cc1oc(-c2ccsc2)nc1CC(=O)NCC(=O)Nc1cn[nH]c1`, the INHIBITION is 33%.
For `CCC(CCN)n1ccc(C(F)(F)F)n1` (stereo not given), the INHIBITION amounted to 35.2%.
As for `Cc1ncoc1C(=O)N1CCOC(CCCC(C)C)C1` (stereo not given), the INHIBITION is recorded as -7.81%.
For the molecule `CNc1oc(COc2ccc3c(c2)OCO3)nc1C#N`, the INHIBITION was determined as 41.5%.
For the molecule `CCc1cnccc1C(=O)NC1CCN(Cc2ccccc2F)CC1`, the INHIBITION was determined as 23.1%.
In the case of `Cn1nnc2c1CCN(Cc1ccoc1)C2COCc1ccccc1` (stereo not given) it was -6.39%; in that of `Cc1cnn(C2CCCN(C(=O)Cc3c(C)nn(C)c3C)C2)c1` (stereo not given), 53.9%.
Take `CC(=O)N1CCC(c2c(CN(C)C)cnc3cc(C)nn23)CC1`: the INHIBITION is -0.8%.
As to `CNc1nc(C)c(C(=O)N2CCCCC2CN2CCCCCC2)s1` (stereo not given), the INHIBITION stood at 50%.
In the case of `CC(C)c1nnc2n1CCN(Cc1cc(Cl)c3c(c1)OCCO3)C2` it was 10.1%.
For the molecule `Cc1cc(NC(=O)C2CCN(c3ncccc3C#N)CC2)no1`, the INHIBITION stood at 50.1%.
To `CCC(C(=O)NCC1=CCN(C)CC1)c1ccccc1` (stereo not given) belongs 8.7%.
To `CCNC(=O)c1ccc(NC2CCOC3(CCCCC3)C2)nn1` (stereo not given) belongs -9.82%; to `CC(C)N1CCC2(CC1)CC(=O)N(Cc1cc(F)cc(F)c1)C2`, 35.1%; to `Cc1noc(CN(C)c2ccccc2)n1`, 29.8%.
In the case of `c1ccc2c(c1)ccn2CCCNC1CCOC2(CCOCC2)C1` (stereo not given) it was -27.5%; in that of `COc1cc(C(=O)N2CCC3(CC2)Nc2ccccc2NC3=O)ccn1`, 52.1%.
For `COc1ccc2c(c1)NC(C1CCNCC1)NS2(=O)=O` (stereo not given), the INHIBITION is 19.3%.
For `c1ccc(-n2ncc(CN3CCCC3Cn3cccn3)n2)cc1` (stereo not given), the INHIBITION is recorded as -0.75%.
As to `COCc1cc(NCCc2ccccn2)n2nccc2n1`, the INHIBITION was 26.6%.
With `CC(=O)c1cccc(OCCCC(=O)N(C)Cc2cscn2)c1`, the INHIBITION is 5.68%.
On to `CC(=O)N1CCCC2(C1)CN(c1nncs1)CCO2` (stereo not given), for which the INHIBITION turned out to be 34%.
Regarding `O=c1[nH]cc(Nc2ccc(Cl)cc2)c(=O)[nH]1`, the INHIBITION was 15.4%.
As to `CCOc1ccccc1CN(C)C(C)c1nc(-c2cccnc2)no1` (stereo not given), the INHIBITION was determined as 24.2%.
`CCn1c(CC2CCN(C(=O)c3cc(CC(C)C)on3)CC2)n[nH]c1=O`: the INHIBITION was 51.7%.
As for `CCC1CN(C(=O)c2csc3nc(-c4ccc(Cl)cc4)cn23)CCN1` (stereo not given), the INHIBITION is listed as 56.1%.
As to `CN1CCC(NC(=O)c2cc(Br)cc(Cl)c2O)C1=O` (stereo not given), the INHIBITION was 20%.
As for `CC(=O)N[C@@H]1CN(C(=O)Cc2coc3cc(C)ccc23)C[C@H]1O`, the INHIBITION was -5.8%.
In the case of `Cn1c(-c2cc3n(n2)CCCN(CC(=O)O)C3)nc2ccccc21`, the INHIBITION was determined as 57.1%.
On to `COC(=O)c1ccoc1CN(C1CC1)C1CCS(=O)(=O)C1` (stereo not given), for which the INHIBITION was 42.8%.
For `CCc1nnc2n1CCN(C(=O)c1ccc3c(c1)nnn3C)C2`, the INHIBITION was -8.66%.
As for `CCS(=O)(=O)N1C[C@@H]2CN(Cc3ccco3)CCO[C@@H]2C1`, the INHIBITION turned out to be -39.2%.
For the molecule `OC(CN1CCN(Cc2nc(C3CC3)no2)CC1)c1ccccc1` (stereo not given), the INHIBITION is -45.9%.
In the case of `O=C(Nc1ccccn1)C1CC(=O)N(Cc2ccccn2)C1` (stereo not given), the INHIBITION is on record as -87.6%.
To `CCN(CCCc1ccccc1C)S(C)(=O)=O` belongs 14.1%; to `CCOC(=O)c1cnn(-c2cc(Oc3ccccc3C)ncn2)c1N`, -35.9%.
In the case of `Clc1ccccc1CCn1ccnc1-c1cn(C2CCNCC2)nn1` it was 22.4%; in that of `CCOC(=O)CSc1nnc([C@@H](N)C(C)CC)o1` (stereo not given in full), -30.6%.
In the case of `c1cncc(C(Cn2cnnc2)N2CCOCC2)c1` (stereo not given) it was 7.31%.
Consider `O=C(CCN1CCCCO1)NC1CCCN(CC2CCCCC2)C1` (stereo not given), for which the INHIBITION is listed as 11.2%.
Regarding `CCNc1ncc(C(=O)NCc2csc(-c3ncccn3)n2)cn1`, the INHIBITION stood at 62.2%.
With `Cn1c(=O)[nH]c(=O)n2c(CC(=O)NCc3ccccc3)cnc12`, the INHIBITION is listed as 19.3%.
`CS(=O)(=O)CCCC(=O)Nc1cc(Cl)c(Cl)cn1`: the INHIBITION is listed as 15.7%.
In the case of `O=C(c1csc(C2CC2)n1)N1CCCCC1Cn1cccn1` (stereo not given) it was 52.5%.
For `O=C(NCc1cccnc1)[C@H]1C[C@@H]2CCN(c3ccncn3)C[C@H]2O1`, the INHIBITION was 48%.
As for `COCCn1c(=O)n(C)c(=O)c2ccc(C3CCC(CN)CC3)nc21` (stereo not given), the INHIBITION worked out at 36.1%.
For the molecule `O=C(O)CSC1CCc2ccccc2NC1=O` (stereo not given), the INHIBITION amounted to 18.4%.
In the case of `O=C(NCCCn1nc2ccccn2c1=O)NCCC1CCC1`, the INHIBITION stood at 37.9%.
In the case of `Cc1cc(C)c(CNC(=O)N(C)Cc2ccc(F)cc2)c(=O)[nH]1`, the INHIBITION was 7.27%.
`Cc1cc(C)n(CC2CN(c3nnc(C)c(C)c3C#N)CCO2)n1` (stereo not given): the INHIBITION was 53.1%.
To `O=C(O)c1ccc(CC2CCN(Cc3ccc(-c4cc[nH]n4)o3)C2)cc1` (stereo not given) belongs 67.8%; to `Cc1oc(C(=O)O)cc1S(=O)(=O)Nc1cc(Br)ccc1F`, -0.96%.
In the case of `CS(=O)(=O)N1CCC(c2nc3ccc(-c4cccc(F)c4)cn3n2)CC1`, the INHIBITION is recorded as 58.3%.
Regarding `CC(C)C(C(=O)N1CCCN(Cc2nccn2C)CC1)N1CCCC1` (stereo not given), the INHIBITION came out at 11.6%.
As for `Cc1cc(C)n(C2CCCN(C(=O)c3cccc(F)c3F)C2)n1` (stereo not given), the INHIBITION worked out at 33%.
As to `OC[C@H]1CN(Cc2c(Cl)cncc2Cl)C[C@H]1CN1CCOCC1`, the INHIBITION worked out at -37.9%.
In the case of `CC1CCCCN1Cc1nc(Cc2ccccc2)no1` (stereo not given) it was 20.2%; in that of `CC(C)(C)C(=O)N1CCC(c2noc(C3CCC(=O)N3)n2)CC1` (stereo not given), -17.9%; in that of `CCOCc1ccc(CNC2=NCCCN2)cc1`, 47.1%.
On to `CC1CN(Cc2cc(C#N)ccc2F)CCN1Cc1nccn1C` (stereo not given), for which the INHIBITION is listed as 22.95%.
Take `Cn1cc(CN2CCc3onc(C(=O)Nc4cccnc4)c3C2)cn1`: the INHIBITION is 43.4%.
Regarding `CC1=Nc2c(c(=O)[nH]n2C(C)C)C(c2ccc3nccnc3c2)S1` (stereo not given), the INHIBITION was found to be 58.5%.
`Cc1ccc2cc(C3(O)CCN(C)CC3)ccc2n1`: the INHIBITION is given as -12.1%.
For the molecule `CC(C)NC(=O)C1c2c(ncn2C(C)C)CCN1Cc1ccccc1` (stereo not given), the INHIBITION worked out at 8.67%.
For the molecule `COc1ccccc1CNC(=O)c1ccccc1-n1cnc(CN)c1`, the INHIBITION was -1.85%.
As to `Cn1cc(CN2CCC3(CC2)CCN(C(=O)c2cscn2)C3)cn1`, the INHIBITION is 38.5%.
For the molecule `Fc1ccc(C2(CNCC(F)F)CCOC2)cc1` (stereo not given), the INHIBITION was 22.5%.
In the case of `O=C(c1ccc(C2CCCO2)s1)N1Cc2ccccc2C1` (stereo not given) it was -44.8%.
As for `CC(C)N(CC(N)=O)C(=O)c1cc(F)ccc1N1CCN(C)CC1`, the INHIBITION was found to be 1.74%.
In the case of `CN1C[C@@H](C(=O)NC2CCCC2)[C@@]2(COc3ccc(F)cc3C2=O)C1` it was 23.85%; in that of `CN1CC(=O)N(c2ccsc2)CC12CCN(S(=O)(=O)C1CC1)C2` (stereo not given), -6.23%.
Turning to `CCc1noc(C2CCCCN2C(=O)c2cc(C)n(C)n2)n1` (stereo not given), the INHIBITION came out at 52.4%.
For `CCc1ccccc1NC(=O)c1cccc(N(C)S(C)(=O)=O)c1C`, the INHIBITION is given as -15.3%.
With `Cc1nc(C)n(CC2CN(CCOc3ccccc3C#N)CCO2)n1` (stereo not given), the INHIBITION is on record as -15.5%.
In the case of `CCc1nc(CN2CCCN(C(=O)CC(F)(F)F)CC2)cs1` it was -19.4%; in that of `O=C1CCC(c2nc(C3CCN(C(=O)Cc4cccs4)CC3)no2)N1` (stereo not given), -31.1%; in that of `CCOc1ccc(NC(=O)N2CCOC(C(N)=O)C2)cc1Cl` (stereo not given), -16.9%.
On to `Cn1ccc2c(C(=O)N3CC[C@@]4(O)CCCC[C@H]4C3)cccc21`, for which the INHIBITION is reported as 1.62%.
With `O=C(O)c1ccnc(SCc2ccccc2)c1`, the INHIBITION is given as 13.5%.
For the molecule `O=C(NC1CCCC1)N1CCCCC1c1nc(C2CC2)no1` (stereo not given), the INHIBITION was 38.6%.
